# Measured values from PubChem BioAssay.
# For some of these results: Entries with a potency or affinity are not part of this list. Active and inactive are the calls of the source.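 Rule for the calls, unless noted: active = calcium signal cut by more than 3 SD below the full-agonist control yet still positive, in both repeats and the earlier primary screen; inactive = the rest.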
# Legend:
# [1] = test system: TRPC4 beta (transient receptor potential cation channel C4), mouse; test: TRPC4 cation channel opening, retest – cell-based, Fluo4 calcium, HEK293 TRPC4beta/mu-opioid, duplicates, 10 µM, confirmation (AID 2426;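 active = fluorescence ratio normalized to control raised more than 50% in primary screen plus both repeat runs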;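 for activation: percent rise of integrated ratio over buffer wells lacking compound which define 0%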); details: Fluo4 calcium fluorescence, at 10 µM; hits give high values
# [2] = test system: transient receptor potential cation channel C4 beta (TRPC4), mouse; test: TRPC4 cation channel opening, second retest – cell-based, second round, Fluo4, HEK293 TRPC4beta/mu-opioid, 1 µM, confirmation (AID 2461;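 active = primary screen active and over 50% activation in each of two duplicate runs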); details: Fluo4 calcium fluorescence, at 1 µM; hits give high values
# [3] = test system: TRPC4 (transient receptor potential cation channel C4 beta), mouse; test: potentiation of DAMGO EC20 TRPC4 response – cell-based, second round, Fluo-4, HEK293 TRPC4beta/mu-opioid, 1 µM, confirmation (AID 2554;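 active = primary screen hit whose fluorescence ratio, in both repeats, exceeds the weak agonist control mean by 3 SD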); details: DAMGO EC20, Fluo-4 calcium flux, at 1 µM; hits give high values
# [4] = test system: TRPC4 beta (transient receptor potential cation channel C4), mouse; test: potentiation of DAMGO EC20 TRPC4 response – cell-based, Fluo-4, HEK293 TRPC4beta/mu-opioid, confirmation (AID 2555;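 active = primary screen hit whose calcium fluorescence ratio, in both repeats, exceeds the weak agonist control mean by 3 SD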); details: DAMGO EC20, Fluo-4 calcium flux, at 10 µM; hits give high values
# [5] = target: Short transient receptor potential channel 4 (Mus musculus) (UniProt Q9QUQ5); test: blockers of DAMGO-evoked TRPC4 calcium flux – cell-based, Fluo4, HEK293 TRPC4beta/mu-opioid, confirmation (AID 2636); details: at 10 µM; hits give high values
# [6] = target: Short transient receptor potential channel 4 (Mus musculus) (UniProt Q9QUQ5); test: blockers of DAMGO-evoked TRPC4 calcium flux – cell-based, second round, Fluo4, HEK293 TRPC4beta/mu-opioid, 1 µM, confirmation (AID 2637;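 active = calcium signal ratio cut to more than 3 SD under the fully stimulated control mean yet still positive, in both repeats and the primary screen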); details: at 1 µM; hits give high values
# [7] = target: Short transient receptor potential channel 4 (Mus musculus) (UniProt Q9QUQ5); test: calcium entry via TRPC4 opening agents – cell-based, HEK293 TRPC4/mu-opioid, Fluo-4 calcium, dose response (AID 434937;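 active = primary screen activator hit with a dose response curve and TRPC4 channel activation at any tested dose; inactive = no activation, no dose response, or not a primary hit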)
# [8] = target: Short transient receptor potential channel 4 (Mus musculus) (UniProt Q9QUQ5); test: block of DAMGO-driven TRPC4 calcium entry – cell-based, HEK293 TRPC4/mu-opioid, Fluo-4 calcium, dose response (AID 434942;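 active = primary screen inhibitor hit that blocks the TRPC4 channel at some tested dose, yielding a dose curve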)
# [9] = target: Short transient receptor potential channel 6 (Mus musculus) (UniProt Q61143); test: TRPC6 blockade by TRPC4 inhibitor hits – cell-based, HEK293, membrane potential dye, duplicate, selectivity assay for TRPC4 inhibitor project, confirmation (AID 434948;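 active = active in primary screen and both duplicates, each dropping signal beyond three positive-control SD with fluorescence still positive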); details: HEK293 TRPC6, membrane potential dye fluorescence, at 10 µM, stimulated with maximal-effect acetylcholine; hits give high values
# [10] = target: Short transient receptor potential channel 6 (Mus musculus) (UniProt Q61143); test: TRPC6 opening by TRPC4 activator hits – cell-based, HEK293, membrane potential dye, duplicate, selectivity assay for TRPC4 activator project, confirmation (AID 434950;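 active = membrane potential signal rise above negative control mean plus 3 SD in both duplicates, also active in the earlier TRPC4 screen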;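 for activation: 0% = buffer only wells and 100% = acetylcholine maximal-effect wells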); details: HEK293 TRPC6, membrane potential fluorescence, at 10 µM; activation: hits give high values; outcome: activation
# [11] = target: Short transient receptor potential channel 6 (Mus musculus) (UniProt Q61143); test: positive modulators of mouse TRPC6 channel – HEK293 cells, membrane potential dye, duplicate, selectivity assay for TRPC4 potentiator project, confirmation (AID 434952;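 active = compound raising the membrane signal above positive-control mean plus 3 SD in both repeats, and a primary screen hit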); details: HEK293 TRPC6, membrane potential dye fluorescence, at 10 µM, maximal acetylcholine added after compound; hits give high values
# [12] = target: Short transient receptor potential channel 4 (Mus musculus) (UniProt Q9QUQ5); test: calcium flux activators in TRPC4/5HT1a cells, counter-screen for TRPC4 activator project, cell-based, second counter screen, HEK293 TRPC4/5HT1a, Fluo-4 (AID 434977;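 active = calcium signal rise above buffer-control mean plus 5 SD in both duplicates, and also a hit in the primary screen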;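 for activation: plate controls were assay buffer for no effect and maximal serotonin response for full effect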); details: Fluo-4 calcium flux, at 10 µM; hits give high values
# [13] = serotonin-gated TRPC4 signal block – cell-based, second counter screen, HEK293 TRPC4/5HT1a, Fluo-4, counter-screen for TRPC4 inhibitor project, confirmation (AID 434978;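 active = primary screen active whose calcium signal fell more than 3 SD beyond the full-serotonin control mean in both duplicate plates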;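 note: serotonin given first at submaximal then at maximal dose after compound preincubation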); details: Fluo-4 calcium flux, at 10 µM, serotonin added to trigger calcium flux; hits give high values
# [14] = test system: TRPC4 (mouse), co-expressed with 5HT1a in HEK293; test: enhancement of serotonin-evoked TRPC4 response – cell-based, second counter screen, HEK293 TRPC4/5HT1a, Fluo-4, counter-screen for TRPC4 potentiator project, confirmation (AID 434979;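 active = signal rise over 3 SD above mean of control wells given weak agonist, in both repeats and first screen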); details: Fluo-4 calcium flux, at 10 µM, serotonin added at its EC20 dose; hits give high values
# [15] = nonspecific calcium rise without TRPC4 – cell-based, HEK293 mu-opioid receptor line, counter-screen for TRPC4 activator project, confirmation (AID 449723;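 active = hit in primary screen, with calcium signal over 5 SD above buffer well mean in both duplicates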;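 note: counter screen cells carry the mu-opioid receptor alone and lack TRPC4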); details: HEK293 mu-opioid cells, Fluo-4 calcium fluorescence, at 10 µM; hits give high values
# [16] = nonspecific potentiation of DAMGO calcium response – cell-based, HEK293 mu-opioid receptor line, counter-screen for TRPC4 allosteric potentiator project, confirmation (AID 449724;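 active = calcium signal rise more than 3 SD above the low-dose agonist control mean, in both duplicate plates and the primary screen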); details: HEK293 mu-opioid receptor cells, Fluo-4 calcium flux, at 10 µM, compound added before EC20 DAMGO stimulus; hits give high values
# [17] = target: Short transient receptor potential channel 4 (Mus musculus) (UniProt Q9QUQ5); test: potentiation of DAMGO-evoked TRPC4 calcium signal – cell-based, HEK293 TRPC4/mu-opioid, Fluo-4 calcium, EC20 DAMGO, dose response (AID 434941;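 active = earlier screen potentiator hit that boosts the TRPC4 ion channel at some dose, with a dose response; inactive = no potentiation, no dose response, or not a prior hit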;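 note: calcium entry triggered by an EC20 dose of DAMGO at the co-expressed mu-opioid receptor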)
# [18] = nonspecific flux increase, KCNQ1-free cells – parental CHO cells, counter-screen for KCNQ1 potentiator project (AID 493006;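 active = duplicate-averaged activation above buffer control mean plus 5 SD of those controls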;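 note: fluorescence ratio of max minus min over baseline after K+ and Tl+ depolarization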); details: parental CHO-K1 cells, FluxOR thallium flux, at 10 µM; hits give high values
# [19] = target: Potassium voltage-gated channel subfamily KQT member 1 (Homo sapiens) (UniProt P51787); test: enhancement of KCNQ1 channel thallium flux – FluxOR thallium flux, CHO cells, duplicates, confirmation (AID 493007;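 active = potentiation averaged over duplicate wells exceeding buffer-only control mean by more than 3 SD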;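 note: 0% = buffer-only wells and 100% = R-L3 activator control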); details: KCNQ1 cell line, FluxOR thallium flux fluorescence, at 10 µM; hits give high values, % of reference activator effect, buffer zero
# [20] = target: Potassium voltage-gated channel subfamily KQT member 2 (Rattus norvegicus) (UniProt O88943); test: KCNQ2 thallium flux enhancement – KCNQ2-CHO-K1 cells, selectivity assay for KCNQ1 potentiator project (AID 493009;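 active = mean duplicate potentiation above the buffer control mean plus 5 SD of buffer wells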;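 note: assay conditions were tuned for KCNQ1 rather than KCNQ2 modulators; signal is max minus min fluorescence divided by baseline after thallium stimulus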); details: FluxOR thallium flux fluorescence, at 10 µM; hits give high values, scaled: buffer 0, activator control 100
# Chain of Potassium voltage-gated channel subfamily KQT member 2 (Rattus norvegicus) (O88943 whole entry, looked up): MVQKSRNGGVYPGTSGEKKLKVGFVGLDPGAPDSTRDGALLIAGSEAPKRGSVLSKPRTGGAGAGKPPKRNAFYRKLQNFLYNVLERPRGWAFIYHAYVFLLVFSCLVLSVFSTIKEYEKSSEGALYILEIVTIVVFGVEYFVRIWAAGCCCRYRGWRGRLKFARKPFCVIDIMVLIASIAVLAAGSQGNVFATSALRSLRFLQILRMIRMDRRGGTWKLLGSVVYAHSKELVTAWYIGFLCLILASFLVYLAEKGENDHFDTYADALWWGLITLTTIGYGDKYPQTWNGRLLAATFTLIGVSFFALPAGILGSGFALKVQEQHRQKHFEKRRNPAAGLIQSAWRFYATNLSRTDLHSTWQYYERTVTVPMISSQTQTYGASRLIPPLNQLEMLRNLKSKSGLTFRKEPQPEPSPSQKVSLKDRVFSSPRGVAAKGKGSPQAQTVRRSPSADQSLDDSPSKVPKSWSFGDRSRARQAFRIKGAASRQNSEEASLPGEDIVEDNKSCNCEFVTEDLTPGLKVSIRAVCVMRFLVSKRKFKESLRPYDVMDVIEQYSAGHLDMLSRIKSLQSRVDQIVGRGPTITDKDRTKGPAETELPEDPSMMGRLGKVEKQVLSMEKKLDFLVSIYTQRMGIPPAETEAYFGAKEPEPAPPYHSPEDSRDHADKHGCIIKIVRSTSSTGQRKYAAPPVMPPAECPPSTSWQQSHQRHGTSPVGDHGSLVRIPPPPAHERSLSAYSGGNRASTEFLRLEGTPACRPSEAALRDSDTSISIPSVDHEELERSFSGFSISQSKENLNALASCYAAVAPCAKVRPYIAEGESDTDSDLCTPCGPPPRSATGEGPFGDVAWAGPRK
# Chain of Short transient receptor potential channel 4 (Mus musculus) (Q9QUQ5 whole entry, looked up): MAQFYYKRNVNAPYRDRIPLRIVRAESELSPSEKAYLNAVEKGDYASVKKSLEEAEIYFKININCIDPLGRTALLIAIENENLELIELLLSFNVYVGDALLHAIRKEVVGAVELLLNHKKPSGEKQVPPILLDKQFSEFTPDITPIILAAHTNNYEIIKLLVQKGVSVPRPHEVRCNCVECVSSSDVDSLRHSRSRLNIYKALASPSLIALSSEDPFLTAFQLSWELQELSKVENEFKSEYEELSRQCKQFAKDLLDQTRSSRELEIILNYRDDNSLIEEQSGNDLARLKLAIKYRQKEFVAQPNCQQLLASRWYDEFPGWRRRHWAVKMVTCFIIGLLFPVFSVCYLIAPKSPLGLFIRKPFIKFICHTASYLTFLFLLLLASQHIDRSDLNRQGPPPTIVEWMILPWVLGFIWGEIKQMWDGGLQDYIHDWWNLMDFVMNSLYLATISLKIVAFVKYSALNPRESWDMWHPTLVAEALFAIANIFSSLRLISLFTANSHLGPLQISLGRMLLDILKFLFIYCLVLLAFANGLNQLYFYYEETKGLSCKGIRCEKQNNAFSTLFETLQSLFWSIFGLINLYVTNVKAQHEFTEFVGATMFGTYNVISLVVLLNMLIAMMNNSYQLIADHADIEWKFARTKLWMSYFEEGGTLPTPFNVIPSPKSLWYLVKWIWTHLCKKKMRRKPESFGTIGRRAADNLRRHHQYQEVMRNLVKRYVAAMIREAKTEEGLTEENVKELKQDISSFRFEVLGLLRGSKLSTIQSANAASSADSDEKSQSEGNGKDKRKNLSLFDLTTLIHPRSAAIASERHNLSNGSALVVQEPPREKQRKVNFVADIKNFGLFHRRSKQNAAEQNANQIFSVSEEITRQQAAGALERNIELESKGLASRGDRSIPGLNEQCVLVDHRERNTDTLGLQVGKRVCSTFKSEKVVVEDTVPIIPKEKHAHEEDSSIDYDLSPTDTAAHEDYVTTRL
# Chain of Short transient receptor potential channel 6 (Mus musculus) (Q61143 whole entry, looked up): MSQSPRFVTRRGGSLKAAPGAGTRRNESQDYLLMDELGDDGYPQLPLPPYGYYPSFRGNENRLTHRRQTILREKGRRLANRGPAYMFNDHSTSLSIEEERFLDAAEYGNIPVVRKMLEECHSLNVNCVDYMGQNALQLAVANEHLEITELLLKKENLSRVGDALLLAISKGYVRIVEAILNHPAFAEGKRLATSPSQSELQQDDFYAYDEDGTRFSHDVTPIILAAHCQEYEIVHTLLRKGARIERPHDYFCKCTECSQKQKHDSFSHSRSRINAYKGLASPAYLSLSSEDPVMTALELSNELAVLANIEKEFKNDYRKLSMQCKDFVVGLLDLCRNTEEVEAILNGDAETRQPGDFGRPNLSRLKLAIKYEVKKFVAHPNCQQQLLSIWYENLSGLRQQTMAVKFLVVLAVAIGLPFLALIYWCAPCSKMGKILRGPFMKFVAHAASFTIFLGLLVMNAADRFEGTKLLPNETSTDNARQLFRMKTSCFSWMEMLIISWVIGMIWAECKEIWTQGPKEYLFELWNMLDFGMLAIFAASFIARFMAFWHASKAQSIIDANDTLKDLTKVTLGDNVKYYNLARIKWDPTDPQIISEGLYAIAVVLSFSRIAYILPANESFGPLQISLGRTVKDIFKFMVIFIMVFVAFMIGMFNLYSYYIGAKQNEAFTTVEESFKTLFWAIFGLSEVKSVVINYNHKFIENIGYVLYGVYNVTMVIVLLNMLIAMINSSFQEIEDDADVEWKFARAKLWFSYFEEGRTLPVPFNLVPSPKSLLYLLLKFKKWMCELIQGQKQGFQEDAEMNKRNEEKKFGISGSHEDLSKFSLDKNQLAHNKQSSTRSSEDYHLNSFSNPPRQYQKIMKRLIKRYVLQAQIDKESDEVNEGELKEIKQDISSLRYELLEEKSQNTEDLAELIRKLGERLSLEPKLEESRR
# Chain of Potassium voltage-gated channel subfamily KQT member 1 (Homo sapiens) (P51787 whole entry, looked up): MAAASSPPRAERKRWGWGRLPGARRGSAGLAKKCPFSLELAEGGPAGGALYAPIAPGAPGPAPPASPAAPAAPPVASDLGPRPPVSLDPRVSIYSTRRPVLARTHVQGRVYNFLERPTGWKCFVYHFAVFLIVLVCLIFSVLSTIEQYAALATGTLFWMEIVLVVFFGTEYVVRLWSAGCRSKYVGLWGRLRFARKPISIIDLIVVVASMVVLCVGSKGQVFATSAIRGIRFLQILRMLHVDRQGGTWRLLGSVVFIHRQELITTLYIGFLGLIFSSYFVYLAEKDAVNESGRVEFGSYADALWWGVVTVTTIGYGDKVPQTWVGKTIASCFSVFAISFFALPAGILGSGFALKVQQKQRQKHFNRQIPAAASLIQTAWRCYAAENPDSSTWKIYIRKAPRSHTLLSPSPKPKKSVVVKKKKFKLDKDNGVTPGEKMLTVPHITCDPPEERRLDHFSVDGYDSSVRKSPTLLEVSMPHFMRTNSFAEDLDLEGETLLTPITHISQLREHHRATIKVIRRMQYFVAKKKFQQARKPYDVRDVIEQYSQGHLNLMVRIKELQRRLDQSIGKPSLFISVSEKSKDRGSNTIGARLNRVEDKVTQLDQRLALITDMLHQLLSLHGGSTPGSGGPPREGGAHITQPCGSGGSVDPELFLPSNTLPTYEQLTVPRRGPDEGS
smiles,measurement,setting,value
Cc1ccc(S(=O)(=O)N2CCC(N3CCN(C)CC3)CC2)cc1Cl,outcome,[1],inactive
same,outcome,[2],inactive
same,potentiation,[3],12% (active)
same,potentiation,[4],20% (active)
same,outcome,[5],inactive
same,outcome,[6],inactive
same,outcome,[7],inactive
same,outcome,[8],inactive
same,outcome,[9],inactive
same,outcome,[10],inactive
same,outcome,[11],inactive
same,outcome,[12],inactive
same,outcome,[13],inactive
same,potentiation,[14],34.5% (active)
same,outcome,[15],inactive
same,outcome,[16],inactive
COc1ccc(-n2c3c(cc(C(=O)NNc4ccccc4)c2=O)C(=O)CC(C)(C)C3)cc1,activation,[1],104% (active)
same,outcome,[2],inactive
same,outcome,[3],inactive
same,outcome,[4],inactive
same,outcome,[5],inactive
same,outcome,[6],inactive
same,outcome,[17],inactive
same,outcome,[8],inactive
same,outcome,[9],inactive
same,outcome,[10],inactive
same,outcome,[11],inactive
same,outcome,[12],inactive
same,outcome,[13],inactive
same,outcome,[14],inactive
same,outcome,[15],inactive
same,outcome,[16],inactive
CC1CCN(c2nc(Cl)nc(Nc3ccc([N+](=O)[O-])cc3)n2)CC1,outcome,[1],inactive
same,outcome,[2],inactive
same,outcome,[3],inactive
same,potentiation,[4],15% (active)
same,outcome,[5],inactive
same,outcome,[6],inactive
same,outcome,[7],inactive
same,outcome,[8],inactive
same,outcome,[9],inactive
same,outcome,[10],inactive
same,outcome,[11],inactive
same,outcome,[12],inactive
same,outcome,[13],inactive
same,potentiation,[14],66% (active)
same,outcome,[15],inactive
same,outcome,[16],inactive
CN(C)CCNc1ccc(Cl)cc1[N+](=O)[O-],outcome,[1],inactive
same,outcome,[2],inactive
same,outcome,[3],inactive
same,outcome,[4],inactive
same,outcome,[5],inactive
same,outcome,[6],inactive
same,outcome,[7],inactive
same,outcome,[8],inactive
same,outcome,[9],inactive
same,outcome,[10],inactive
same,outcome,[11],inactive
same,outcome,[12],inactive
same,outcome,[13],inactive
same,potentiation,[14],8.91% (active)
same,outcome,[15],inactive
same,outcome,[16],inactive
c1ccc(-c2nc(N3CCNCC3)nc3ccccc23)cc1,outcome,[1],inactive
same,outcome,[2],inactive
same,potentiation,[3],19% (active)
same,outcome,[4],inactive
same,outcome,[5],inactive
same,outcome,[6],inactive
same,outcome,[7],inactive
same,outcome,[8],inactive
same,outcome,[9],inactive
same,outcome,[10],inactive
same,outcome,[11],inactive
same,outcome,[12],inactive
same,outcome,[13],inactive
same,outcome,[14],inactive
same,outcome,[15],inactive
same,outcome,[16],inactive
Cc1ccc(Cl)cc1N1CCN(C(=O)c2cccc3c(=O)c(C)c(-c4ccccc4)oc23)CC1,outcome,[1],inactive
same,outcome,[2],inactive
same,outcome,[3],inactive
same,outcome,[4],inactive
same,outcome,[5],inactive
same,outcome,[6],inactive
same,outcome,[7],inactive
same,outcome,[8],inactive
same,outcome,[9],inactive
same,outcome,[10],inactive
same,outcome,[11],inactive
same,outcome,[12],inactive
same,outcome,[13],inactive
same,potentiation,[14],21.8% (active)
same,outcome,[15],inactive
same,outcome,[16],inactive
CCCCCCn1c(N2CCN(c3ccccc3)CC2)nc2c1c(=O)n(C)c(=O)n2C,outcome,[1],inactive
same,outcome,[2],inactive
same,potentiation,[3],9% (active)
same,potentiation,[4],117% (active)
same,outcome,[5],inactive
same,outcome,[6],inactive
same,outcome,[7],inactive
same,outcome,[8],inactive
same,outcome,[9],inactive
same,outcome,[10],inactive
same,outcome,[11],inactive
same,outcome,[12],inactive
same,outcome,[13],inactive
same,potentiation,[14],81% (active)
same,outcome,[15],inactive
same,outcome,[16],inactive
O=C(CCN1CCN(Cc2ccccc2)CC1)Nc1ccc(OCc2ccccc2)cc1,outcome,[1],inactive
same,outcome,[2],inactive
same,outcome,[3],inactive
same,potentiation,[4],12% (active)
same,outcome,[5],inactive
same,outcome,[6],inactive
same,outcome,[7],inactive
same,outcome,[8],inactive
same,outcome,[9],inactive
same,outcome,[10],inactive
same,outcome,[11],inactive
same,outcome,[12],inactive
same,outcome,[13],inactive
same,potentiation,[14],25.1% (active)
same,outcome,[15],inactive
same,outcome,[16],inactive
O=C(c1cccc([N+](=O)[O-])c1)N1CCCC(C(=O)N2CCCCCC2)C1 (stereo unspecified),outcome,[1],inactive
same,outcome,[2],inactive
same,outcome,[3],inactive
same,outcome,[4],inactive
same,outcome,[5],inactive
same,outcome,[6],inactive
same,outcome,[7],inactive
same,outcome,[8],inactive
same,outcome,[9],inactive
same,outcome,[10],inactive
same,outcome,[11],inactive
same,outcome,[12],inactive
same,outcome,[13],inactive
same,outcome,[14],inactive
same,outcome,[15],inactive
same,outcome,[16],inactive
CCN1CCCC1CNS(=O)(=O)c1c(C)cc(C)cc1C (stereo unspecified),activation,[1],95% (active)
same,outcome,[2],inactive
same,outcome,[3],inactive
same,outcome,[4],inactive
same,outcome,[5],inactive
same,outcome,[6],inactive
same,outcome,[17],inactive
same,outcome,[8],inactive
same,outcome,[9],inactive
same,activation,[10],61.5% (active)
same,outcome,[11],inactive
same,activation,[12],20.3% (active)
same,outcome,[13],inactive
same,outcome,[14],inactive
same,outcome,[15],inactive
same,outcome,[16],inactive
C=CCn1c(/N=C/c2ccc(N(C)C)cc2)nc2ccccc21,activation,[1],148% (active)
same,outcome,[2],inactive
same,outcome,[3],inactive
same,potentiation,[4],24% (active)
same,outcome,[5],inactive
same,outcome,[6],inactive
same,outcome,[17],inactive
same,outcome,[8],inactive
same,outcome,[9],inactive
same,activation,[10],159% (active)
same,outcome,[11],inactive
same,activation,[12],44.6% (active)
same,outcome,[13],inactive
same,potentiation,[14],10.4% (active)
same,activation,[15],103% (active)
same,activation,[16],1320% (active)
Cc1cccc(/C=N/NC(=O)c2cc(Br)ccc2O)n1,outcome,[1],inactive
same,outcome,[2],inactive
same,potentiation,[3],24% (active)
same,potentiation,[4],46% (active)
same,outcome,[5],inactive
same,outcome,[6],inactive
same,outcome,[7],inactive
same,outcome,[8],inactive
same,outcome,[9],inactive
same,outcome,[10],inactive
same,outcome,[11],inactive
same,outcome,[12],inactive
same,outcome,[13],inactive
same,potentiation,[14],100% (active)
same,outcome,[15],inactive
same,outcome,[16],inactive
same,activation,[18],140% (active)
same,potentiation,[19],48% (active)
same,potentiation,[20],182% (active)
O=C(NC(=S)NNC(=O)c1ccccc1[N+](=O)[O-])c1ccc(Br)cc1,activation,[1],141% (active)
same,outcome,[2],inactive
same,outcome,[3],inactive
same,outcome,[4],inactive
same,outcome,[5],inactive
same,outcome,[6],inactive
same,outcome,[17],inactive
same,outcome,[8],inactive
same,outcome,[9],inactive
same,activation,[10],29% (active)
same,outcome,[11],inactive
same,outcome,[12],inactive
same,outcome,[13],inactive
same,outcome,[14],inactive
same,activation,[15],15.6% (active)
same,outcome,[16],inactive
